Results filed as inconclusive are left out. The source made the active and inactive calls. Unless noted, calls come from the whole dose curve; as a rule, active = well fitted curve in the direction sought with a large enough effect in the repeat runs; inconclusive = weak or mixed curves; inactive = no such curve, though single readings can be large; an effect the other way counts as inactive or inconclusive.
How the values were obtained:
[1] = qHTS assay to identify small molecule agonists of the peroxisome proliferator-activated receptor delta (PPARd) signaling pathway - cell viability counter screen (AID 743211); details: PPARd-bla HEK293H viability, CellTiter-Glo luminescence, 17 h; series mostly up to 62.6 µM; note: nearly all actives have a fitted effect of over 55% in size
Summary of the method: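 Viability of GeneBLAzer PPARd UAS-bla HEK293H cells was assessed after 17 h compound incubation at 37C, using CellTiter-Glo reagent added after the reporter read and luminescence recorded 30 min later.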

[2] = target: Peroxisome proliferator-activated receptor delta (Homo sapiens) (UniProt Q03181); assay: qHTS assay to identify small molecule agonists of the peroxisome proliferator-activated receptor delta (PPARd) signaling pathway (AID 743212; calls by dose curve); details: HEK293H PPARd-UAS-bla, beta-lactamase FRET ratio, 17 h; series mostly up to 62.6 µM
Summary of the method: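 GeneBLAzer UAS-bla HEK293H cells carrying a PPARδ construct were exposed to compounds at 37 °C. Beta-lactamase activity was read by FRET fluorescence after 2 h at room temperature with LiveBLAzer B/G substrate.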

[3] = qHTS assay to identify small molecule antagonists of the peroxisome proliferator-activated receptor delta (PPARd) signaling pathway - cell viability counter screen (AID 743213); details: PPARd-bla HEK293H viability, CellTiter-Glo luminescence, 17 h; series mostly up to 62 µM; note: nearly all actives have a fitted effect of over 50% in size
Summary of the method: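 HEK293H cells with the PPARd UAS-bla reporter, co-treated 17 h at 37 C with compounds and L165041 (300 nM final), were lysed with CellTiter-Glo. Luminescence indicated viable cell content.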

[4] = target: Peroxisome proliferator-activated receptor delta (Homo sapiens) (UniProt Q03181); assay: qHTS assay to identify small molecule antagonists of the peroxisome proliferator-activated receptor delta (PPARd) signaling pathway (AID 743215; active = well fitted inhibition curve with a large enough effect in the signal ratio in the repeat runs, not every such curve was filed as active; the % refers to the signal ratio;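 note: cells stimulated with agonist L165041 at 300 nM final during compound exposure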); details: HEK293H PPARd-UAS-bla, beta-lactamase FRET ratio, antagonist, 17 h; series mostly up to 62 µM
Summary of the method: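 Read-out is beta-lactamase FRET fluorescence, measured 2 h after substrate addition at room temperature. Beforehand, UAS-bla HEK293H cells carrying the PPARd reporter were exposed to compounds with L165041 at 300 nM final for 17 h at 37 C.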

[5] = target: Bile acid receptor (Homo sapiens) (UniProt Q96RI1); assay: qHTS assay to identify small molecule antagonists of the farnesoid-X-receptor (FXR) signaling pathway (AID 743217; active = well fitted inhibition curve with a large enough effect in the signal ratio in the repeat runs, not every such curve was filed as active; the % refers to the signal ratio); details: HEK293T FXR-UAS-bla, beta-lactamase ratio, CDCA-stimulated, 16 h; series mostly up to 62.6 µM
Summary of the method: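 HEK 293T FXR-UAS-bla, 5000 cells/well; compound + CDCA 50 uM final; 16 h, 37 °C; B/G FRET substrate 2 h RT; fluorescence.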

[6] = target: Bile acid receptor (Homo sapiens) (UniProt Q96RI1); assay: qHTS assay to identify small molecule agonists of the farnesoid-X-receptor (FXR) signaling pathway (AID 743220; active = well fitted activation curve with a large enough effect in the signal ratio in the repeat runs, not every such curve was filed as active; the % refers to the signal ratio); details: HEK293T FXR-UAS-bla, beta-lactamase FRET ratio, 16 h; series mostly up to 62.6 µM
Summary of the method: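 Beta-lactamase reporter under UAS control in GeneBLAzer FXR HEK 293T cells (5000/well) measured with LiveBLAzer FRET substrate after 2 h at room temperature. Compound exposure lasted 16 h at 37C.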

[7] = qHTS assay to identify small molecule antagonists of the farnesoid-X-receptor (FXR) signaling pathway - cell viability counter screen (AID 743221; active = well fitted cell-killing curve with a large enough effect in the repeat runs, not every such curve was filed as active; note: nearly all actives have a fitted effect of over 50% in size); details: FXR-bla HEK293T viability, CellTiter-Glo luminescence, 16 h; series mostly up to 62.6 µM
Summary of the method: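 Quantitative HTS of the Tox21 10K library run in parallel with the beta-lactamase reporter read. HEK 293T cells carrying a UAS-driven bla reporter got compound and 50 uM CDCA (final) for 16 h; ATP-based luminescence followed.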

[8] = target: Vitamin D3 receptor (Homo sapiens) (UniProt P11473); assay: qHTS assay to identify small molecule agonists of the vitamin D receptor (VDR) signaling pathway (AID 743222; calls by dose curve); details: HEK293T VDR-UAS-bla, beta-lactamase FRET ratio, 16 h; series mostly up to 63.5 µM
Summary of the method: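 VDR-bla cells, 2,000/well; 4 h preincubation 37C; cpd (DMSO) 16 h; LiveBLAzer B/G substrate 2 h RT; fluorescence intensity read.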

[9] = target: Vitamin D3 receptor (Homo sapiens) (UniProt P11473); assay: qHTS assay to identify small molecule antagonists of the vitamin D receptor (VDR) signaling pathway (AID 743223; active = well fitted inhibition curve with a large enough effect in the signal ratio in the repeat runs, not every such curve was filed as active; the % refers to the signal ratio); details: VDR-UAS-bla HEK293T, beta-lactamase FRET ratio, 16 h; series mostly up to 61 µM
Summary of the method: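 Fluorescence from LiveBLAzer B/G FRET substrate, read after 2 h at room temperature, reflects beta-lactamase reporter activity in VDR-bla cells treated 16 h at 37C with compounds and agonist 1alpha,25-dihydroxyvitamin D3 (3 nM final).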

[10] = qHTS assay to identify small molecule antagonists of the vitamin D receptor (VDR) signaling pathway - cell viability counter screen (AID 743225); details: VDR-bla HEK293T viability, CellTiter-Glo luminescence, 16 h; series mostly up to 61 µM; note: nearly all actives have a fitted effect of over 50% in size
Summary of the method: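 Cells (VDR-UAS-bla HEK 293T) are plated, rested 4 h at 37C, dosed with compound and 3 nM final 1-alpha,25-dihydroxy vitamin D3, and incubated 16 h. Viability is taken from CellTiter-Glo luminescence in the reporter wells.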

[11] = qHTS assay to identify small molecule agonists of the NFkB signaling pathway (AID 1159509; active = well fitted curve in the direction sought with a large enough effect in the signal ratio in the repeat runs, not every such curve was filed as active; the % refers to the signal ratio); details: NFkB-bla ME-180 cells, beta-lactamase FRET ratio, 5 h; series mostly up to 61 µM
Summary of the method: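 NFkB-bla ME-180 cells carry a beta-lactamase reporter under an NF-kB response element. They were plated overnight, then exposed to compounds for 5 h at 37 C. Read-out is LiveBLAzer FRET after 1.5 hr at room temperature (405 nm excitation; 460/530 nm emission).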

[12] = qHTS assay to identify small molecule agonists of the NFkB signaling pathway - cell viability counter screen (AID 1159515; calls by dose curve; note: nearly all actives have a fitted effect of over 55% in size); details: NFkB-bla ME-180 viability, CellTiter-Glo luminescence, 5 h; series mostly up to 61 µM
Summary of the method: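 Luminescence from CellTiter-Glo (30 min, room temperature) gives viability, measured in the same wells as the beta-lactamase reporter read. Cells were NFkB-bla ME-180, 2,000 per well, treated 5 hr with compounds.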

[13] = qHTS assay to identify small molecule agonists of the endoplasmic reticulum stress response signaling pathway (AID 1159516; active = well fitted activation curve with a large enough effect in the signal ratio in the repeat runs, not every such curve was filed as active; the % refers to the signal ratio); details: ESRE-bla HeLa, ER stress beta-lactamase reporter, 5 h; series mostly up to 61 µM
Summary of the method: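 Read-out is beta-lactamase cleavage of a FRET substrate (405 nm excitation; 460 and 530 nm emissions) in ESRE-bla HeLa cells after a 5 hr compound exposure at 37 C. Substrate incubation ran 2 hr at room temperature.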

[14] = qHTS assay to identify small molecule agonists of the endoplasmic reticulum stress response signaling pathway - cell viability counter screen (AID 1159517; calls by dose curve;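 note: HeLa cells carrying an ER stress response element beta-lactamase reporter; nearly all actives have a fitted effect of over 50% in size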); details: ESRE-bla HeLa viability, CellTiter-Glo luminescence, 5 h; series mostly up to 61 µM
Summary of the method: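 ESRE-bla HeLa cells, 1,500 per well, seeded overnight then treated with compounds for 5 hr at 37 C. After the beta-lactamase read, viability in the same wells is measured by CellTiter-Glo luminescence after 30 min at room temperature.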

[15] = qHTS assay to identify small molecule antagonists of the retinoid-related orphan receptor gamma (ROR-gamma) signaling pathway - cell viability counter screen (AID 1159520); details: Tet-on RORgamma CHO cells viability, ATP luminescence, 16 h; series mostly up to 92.4 µM; note: nearly all actives have a fitted effect of over 50% in size
Summary of the method: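 Tet-on ROR gamma CHO cells were given compounds for 2 hr, then doxycycline hyclate at 1 uM final, and incubated 16 hr at 37 C. Viability was measured as ATP content by CellTiter-Glo luminescence.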

[16] = target: Nuclear receptor ROR-gamma (Homo sapiens) (UniProt P51449); assay: qHTS assay to identify small molecule antagonists of the retinoid-related orphan receptor gamma (ROR-gamma) signaling pathway (AID 1159521); details: Tet-on RORgamma CHO cells, RORE-luciferase, 16 h; series mostly up to 92.4 µM
Summary of the method: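 RORγ antagonism is scored from reduced reporter luminescence in Tet-on CHO cells. Induction used 1 uM final doxycycline hyclate for 16 h at 37 C, following a 2 h compound exposure.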

[17] = qHTS assay to identify small molecule agonists of the AP-1 signaling pathway - cell viability counter screen (AID 1159525; calls by dose curve; note: nearly all actives have a fitted effect of over 55% in size); details: ME-180 AP-1-bla cells viability, ATP luminescence, 5 h; series mostly up to 76.8 µM
Summary of the method: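 AP-1-bla ME-180 cells in Opti-MEM with 0.5% dialyzed FBS, compound exposure 5 h at 37 C in 15-point titration. Viability read in the same wells as ATP content by CellTiter-Glo luminescence, normalised to tetra-n-octylammonium bromide and DMSO controls.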

[18] = qHTS assay to identify small molecule agonists of the AP-1 signaling pathway (AID 1159526; calls by dose curve); details: ME-180 (cervical carcinoma) AP-1-bla reporter, beta-lactamase FRET ratio, 5 h; series mostly up to 76.8 µM
[19] = qHTS assay to identify small molecule agonists of the vitamin D receptor (VDR) signaling pathway - cell viability counter screen (AID 743224); details: VDR-bla HEK293T viability, CellTiter-Glo luminescence, 16 h; series mostly up to 62.6 µM; note: nearly all actives have a fitted effect of over 50% in size
Summary of the method: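 Luminescence from CellTiter-Glo, read after 30 min at room temperature, reports viability of VDR-bla cells treated with compounds for 16 h at 37C in the wells used for the beta-lactamase FRET read.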

[20] = qHTS assay to identify small molecule agonists of the farnesoid-X-receptor (FXR) signaling pathway - cell viability counter screen (AID 743218); details: FXR-bla HEK293T viability, CellTiter-Glo luminescence, 16 h; series mostly up to 62.6 µM; note: nearly all actives have a fitted effect of over 45% in size
Summary of the method: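 HEK 293T FXR-bla cells; 5 h pre-incubation, 16 h compound exposure at 37 C; LiveBLAzer substrate 2 h RT, then CellTiter-Glo 30 min RT, luminescence.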

Measured: Potency

Bile acid receptor (Homo sapiens), sequence (Q96RI1 whole entry, looked up): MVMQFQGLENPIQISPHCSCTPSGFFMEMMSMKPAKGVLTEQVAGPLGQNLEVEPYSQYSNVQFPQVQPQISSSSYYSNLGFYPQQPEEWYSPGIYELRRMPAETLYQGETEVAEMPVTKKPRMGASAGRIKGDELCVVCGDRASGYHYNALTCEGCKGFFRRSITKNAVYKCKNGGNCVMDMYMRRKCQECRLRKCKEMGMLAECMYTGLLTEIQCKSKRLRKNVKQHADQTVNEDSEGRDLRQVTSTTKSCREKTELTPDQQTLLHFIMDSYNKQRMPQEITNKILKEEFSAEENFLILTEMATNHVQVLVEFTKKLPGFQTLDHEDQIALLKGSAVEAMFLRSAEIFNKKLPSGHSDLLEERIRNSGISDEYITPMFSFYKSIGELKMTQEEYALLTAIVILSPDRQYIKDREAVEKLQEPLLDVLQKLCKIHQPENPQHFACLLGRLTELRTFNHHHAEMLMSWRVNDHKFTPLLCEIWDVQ
Vitamin D3 receptor (Homo sapiens), sequence (P11473 whole entry, looked up): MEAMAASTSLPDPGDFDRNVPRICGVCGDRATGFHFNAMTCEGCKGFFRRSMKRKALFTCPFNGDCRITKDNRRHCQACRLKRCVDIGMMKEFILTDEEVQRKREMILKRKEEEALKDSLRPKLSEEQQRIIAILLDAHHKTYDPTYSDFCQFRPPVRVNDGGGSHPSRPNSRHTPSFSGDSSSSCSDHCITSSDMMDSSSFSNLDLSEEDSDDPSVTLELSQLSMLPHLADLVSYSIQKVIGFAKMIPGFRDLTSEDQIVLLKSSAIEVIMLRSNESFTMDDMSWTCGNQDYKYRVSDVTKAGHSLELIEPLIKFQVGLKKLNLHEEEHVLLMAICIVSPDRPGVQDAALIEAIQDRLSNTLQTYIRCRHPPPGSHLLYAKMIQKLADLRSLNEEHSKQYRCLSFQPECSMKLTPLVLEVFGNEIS
Peroxisome proliferator-activated receptor delta (Homo sapiens), sequence (Q03181 whole entry, looked up): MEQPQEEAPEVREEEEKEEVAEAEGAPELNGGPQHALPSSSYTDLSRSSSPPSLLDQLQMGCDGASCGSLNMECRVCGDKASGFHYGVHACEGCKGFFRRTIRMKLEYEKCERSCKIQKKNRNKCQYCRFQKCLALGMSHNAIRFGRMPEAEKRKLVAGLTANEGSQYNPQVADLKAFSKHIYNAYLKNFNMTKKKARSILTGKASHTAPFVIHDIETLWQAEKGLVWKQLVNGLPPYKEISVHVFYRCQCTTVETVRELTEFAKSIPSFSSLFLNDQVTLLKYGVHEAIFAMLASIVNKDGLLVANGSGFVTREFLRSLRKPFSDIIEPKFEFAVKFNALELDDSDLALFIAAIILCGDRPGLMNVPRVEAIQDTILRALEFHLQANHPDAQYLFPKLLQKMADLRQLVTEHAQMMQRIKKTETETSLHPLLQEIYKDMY

Fc1cc(Br)ccc1CBr
not listed: [19] | [20]
inactive: all other assays above

CC(C)NCC(O)c1ccc(N)c(C#N)c1 (stereo not drawn)
not listed: [6] | [8] | [9] | [20]
inactive: all other assays above

CCOC(=O)CP(=O)(OCC)OCC
not listed: [8] | [9]
inactive: all other assays above

CC1=NNC(=O)N(/N=C/c2cccnc2)C1
not listed: [5] | [6] | [19] | [20]
inactive: all other assays above

CC1CCCCC1NC(=O)Nc1ccccc1 (stereo not drawn)
not listed: [20]
inactive: all other assays above

COc1ncc(F)c2nc(S(=O)(=O)Nc3c(F)cccc3F)nn12
not listed: [5] | [6] | [8] | [9]
inactive: all other assays above

CC(C)COP(=O)(OCC(C)C)OCC(C)C
not listed: [9]
inactive: all other assays above

CC(C1CC1)C(O)(Cn1cncn1)c1ccc(Cl)cc1 (stereo not drawn)
not listed: [5] | [6] | [9] | [19] | [20]
inactive: all other assays above

CCC1(c2ccccc2)C(=O)NC(=O)NC1=O
not listed: [4] | [5] | [6]
inactive: all other assays above

CN1C[C@@H](NS(=O)(=O)N(C)C)C[C@@H]2c3cccc4c3c(cn4C)C[C@H]21
not listed: [5] | [6] | [9]
inactive: all other assays above

CCCCOC(=O)c1ccccc1N
not listed: [19]
inactive: all other assays above

CCN(Cc1ccc(Cl)nc1)/C(=C/[N+](=O)[O-])NC
not listed: [5] | [6] | [19]
inactive: all other assays above

O=C(NCO)NCO
not listed: [4] | [5] | [6] | [9]
inactive: all other assays above

CCCCN(CCCCO)N=O
not listed: [5] | [6] | [20]
inactive: all other assays above

CC(=O)CCc1ccc2c(c1)OCO2
not listed: [8] | [9] | [19]
inactive: all other assays above

CCOC(=O)NC(=S)Nc1ccccc1NC(=S)NC(=O)OCC
not listed: [4] | [5] | [6] | [9]
inactive: all other assays above

Reference: PubChem BioAssay (Tox21)
